Most compounds without a hit are left out; they make up all but 3.5% or so of the library.
Mtb hypoxia inh = inhibitors of hypoxia-regulated fluorescent reporter in Mycobacterium tuberculosis; M. tuberculosis hypoxia-regulated fluorescent reporter, fluorescence; fluorescence inhibition, % (test concentration not listed); 300,000 tested, 0.1% active; in the data active means fluorescence inhibition mostly above about 23%, no sharp cut-off; inactive means mostly below about 17%
UGM FP inh = inhibitors of M. tuberculosis UDP-galactopyranose mutase; P9WIQ1; inhibition, % at 10 µM; 320,000 tested, 0.06% active; AID 504406; purified UGM, fluorescence polarization probe displacement; in the data active means inhibition above about 10%, passing the limit was not always enough; inconclusive means no clear call, values can overlap the other calls
Target sequence (P9WIQ1 whole entry, looked up): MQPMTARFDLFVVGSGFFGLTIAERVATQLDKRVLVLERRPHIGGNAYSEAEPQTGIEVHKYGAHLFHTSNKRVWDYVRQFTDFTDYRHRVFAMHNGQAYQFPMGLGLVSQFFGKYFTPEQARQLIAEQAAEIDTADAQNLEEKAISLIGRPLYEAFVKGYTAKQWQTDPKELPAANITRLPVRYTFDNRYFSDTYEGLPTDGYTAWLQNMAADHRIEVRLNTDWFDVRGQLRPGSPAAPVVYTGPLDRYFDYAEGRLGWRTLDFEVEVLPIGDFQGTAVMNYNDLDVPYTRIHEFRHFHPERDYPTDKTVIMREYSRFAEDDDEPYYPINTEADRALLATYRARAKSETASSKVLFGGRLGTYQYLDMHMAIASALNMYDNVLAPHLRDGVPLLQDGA
FBA Mtb inh = inhibitors of M. tuberculosis fructose-bisphosphate aldolase. P9WQA3. inhibition, % at 1 µM. purified M. tuberculosis FBA, fluorescence read-out. AID 588726. 360,000 tested, 2.3% active;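 further: 0% = vehicle and 100% = reference inhibitor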
Rv3671c protease = Rv3671c (M. tuberculosis) protease inhibition; inhibition, % at 5.96 µM; P9WHR9; 320,000 tested, 0.048% active; in the data active means inhibition above about 38%;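 further: extracellular domain of Rv3671c used as enzyme; 0% = enzyme with DMSO and 100% = no enzyme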
FadD28 FP inh = blocks FadD28 binding to the bisubstrate probe | fluorescence polarization | inhibition, % at 12.5 µM | 360,000 tested, 0.22% active | AID 588549; in the data active means inhibition above about 8.5%, passing the limit was not always enough; inconclusive means no clear call, values can overlap the other calls
GDH-TPI counter-1 = GDH-TPI coupled enzyme inhibition counter-screen. GDH-TPI coupled enzyme counterscreen, NADH absorbance. inhibition, % at 4.8 µM. 360,000 tested, 1.2% active. AID 588335; in the data active means inhibition above about 30%;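 further: 0% = DMSO wells and 100% = wells lacking the enzyme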
Mtb FBA confirm = confirmation of M. tuberculosis fructose-bisphosphate aldolase inhibitors. purified M. tuberculosis FBA, fluorescence read-out. inhibition, % at 1 µM. 5,600 tested, 78% active. AID 651616. shares compounds with FBA Mtb inh;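 further: 0% = vehicle wells and 100% = reference inhibitor wells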
GDH-TPI counter-2 = GDH-TPI inhibition counter-screen for FBA inhibitors; shares compounds with FBA Mtb inh; GDH-TPI coupled enzyme counterscreen, fluorescence; inhibition, % at 1 µM; 5,600 tested, 81% active; AID 652141; in the data active means inhibition above about 10%
The depositor's hits bear a star; ? = inconclusive; . = no result shown; + = active, no number. Unless noted, no stated cut-off is given here; in the data, active means inhibition above about 27%; inactive means the rest.

SMILES	Mtb hypoxia inh	UGM FP inh	FBA Mtb inh	Rv3671c protease	FadD28 FP inh	GDH-TPI counter-1	Mtb FBA confirm	GDH-TPI counter-2
O=C(Nc1ccc(C(=O)O)cc1)C(=Cc1ccc2c(c1)OCO2)NC(=O)c1cccc(Br)c1	-2.2	.	.	.	.	.	.	.
CS(=O)(=O)c1ccc(-c2sc3cc4c(cc3c2C(=O)NN2CCOCC2)OCO4)cc1	0.3	-0.1	47.9*	1.5	-1.1	37.1*	103.8*	85.2*
Cc1c(OC(C)C(=O)O)ccc2c(-c3ccccc3)cc(=O)oc12 (centres undefined)	10.8	3.7	34.7*	-0.5	-0.5	18.9	55.1*	39.0*
Nc1nonc1-n1nnc(C(=O)NN=Cc2ccccc2)c1CN1CCc2ccccc21	-3.0	.	.	.	.	.	.	.
Cc1cc(OCC(=O)NCCN2CCOCC2)cc(C)c1Cl	-1.2	-2.1	0.3	0.5	-1.7	1.6	.	.
Nn1cnnc1NN=Cc1cc([N+](=O)[O-])c(Cl)cc1Cl	-0.1	.	.	.	.	.	.	.
CCCn1nnnc1NCc1c(F)cccc1Cl	-0.5	-0.1	68.3*	8.0	-3.8	-2.3	-6.6	-6.5
CCN1C(=NCCc2ccc(Br)cc2)NC(c2ccccc2)C(C(=O)OC)C1C (centres undefined)	-12.1	.	.	.	.	.	.	.
CCN(CC)CCNC(=O)c1cc2c(=O)n(C)c3ccccc3c2n1C	.	0.6	27.6*	-3.4	-0.3	-1.0	+	+
O=C(CCN1C(=O)c2ccccc2C1=O)NCc1ccc(F)cc1	0.4	2.3	1.5	2.4	-0.7	0.8	.	.
CCOC(=O)C1CCN(C(=O)CCc2c(C)nc3cc(-c4ccc(OC)cc4OC)nn3c2C)CC1	-2.0	-0.8	50.1*	-3.1	-3.6	1.2	99.6*	67.5*
Cc1[nH]c(C(=O)N/N=C/c2ccc(N(C)C)cc2)c(C)c1C(=O)N/N=C/c1ccc(N(C)C)cc1	.	-2.2	27.6*	4.3	0.2	45.5*	59.9*	43.8*
CCn1c2ccccc2c2cc(C=Nn3cn[nH]c3=S)ccc21	6.3	.	.	.	.	.	.	.
COc1ccc(C2C=CCN(S(=O)(=O)C=Cc3ccccc3)CC(=O)N2Cc2ccc(F)cc2)cc1 (centres undefined)	-10.6	.	.	.	.	.	.	.
Cc1cc(OCC(=O)NCCc2ccc(S(N)(=O)=O)cc2)c2c(C)cc(=O)oc2c1	6.7	-0.6	67.4*	-5.3	-3.5	-5.9	119.7*	97.2*
CCOC(=O)c1cc(-c2ccc(F)cc2)nc2c1c(=O)[nH]c(=O)n2Cc1ccccc1	-9.2	2.3	2.7	0.2	-0.6	3.8	.	.
O=C(O)c1cccc(N(CCO)CCO)c1	-3.6	0.1	38.7*	2.8	0.4	1.3	98.6*	75.3*
O=S(=O)(NN=Cc1cn(-c2ccccc2)nc1-c1ccccc1)c1ccccc1	5.5	.	.	.	.	.	.	.
CCOC(=O)C1=C(O)C(=Cc2ccc(CNC(=O)C(=O)Nc3ccccc3)o2)N=C1C	2.8	.	.	.	.	.	.	.
CC(=NNC(=O)Cc1ccccc1[N+](=O)[O-])c1cccnc1	11.6	.	.	.	.	.	.	.
CCOC(=O)c1c(-c2ccc(C)cc2)cn2ccccc12	.	-1.4	88.8*	-8.8	-2.0	11.9	106.2*	79.5*
CCOc1ccc(NC(=S)Nc2cccc3ccccc23)cc1	18.5	-1.1	57.8*	0.1	-0.1	-1.7	82.0*	72.9*
COc1ccc(-c2cc3nc(-c4ccccc4)cc(N4CCCC(O)C4)n3n2)cc1 (centres undefined)	-13.6	-1.4	79.0*	-3.8	-2.6	-7.6	9.6	-3.9
CCCCCc1cc(O)c2c(C)cc(=O)oc2c1	0.4	0.7	2.5	-28.9	-1.0	21.8	.	.
Oc1ccc(Br)cc1C=Nc1ccc2c3c(cccc13)CC2	2.4	.	38.4*	-0.5	0.3	5.9	+	+
SMILES	Mtb hypoxia inh	UGM FP inh	FBA Mtb inh	Rv3671c protease	FadD28 FP inh	GDH-TPI counter-1	Mtb FBA confirm	GDH-TPI counter-2
COc1ccc(Oc2ccc(N/C=C3/CCCC3=O)cc2)cc1	4.7	.	-2.4	0.7	-3.8	25.2	.	.
N#Cc1ccc(-c2nc3ccc(Cl)cn3c2Cc2cccc(F)c2)cc1	.	.	42.6*	.	-2.4	.	+	191.2*
Fc1ccc(C2C3=C(Nc4ncnn42)c2ccccc2OC3c2ccncc2)cc1 (centres undefined)	.	-0.7	37.3*	-10.7	-1.8	0.9	101.8*	64.4*
COc1ccc(C2CC(=O)C=C(c3ccc4ncccc4c3)C2)cc1 (centres undefined)	2.5	.	.	.	.	.	.	.
Cc1ccc(-c2cc3nc(-c4ccccc4)cc(N4CCC5(CC4)OCCO5)n3n2)cc1	.	1.3	33.1*	-3.9	0.6	16.0	+	+
COc1ccc(C=O)cc1C1=CC(=O)CC(c2ccc(Cl)cc2)C1 (centres undefined)	-1.1	.	.	.	.	.	.	.
COc1ccc(-c2cc(C(=O)NC3CC3)c3ccccc3n2)cc1	6.6	-2.5	46.1*	3.2	-4.6	0.8	104.4*	87.6*
O=C(NC1CC1)c1cc(-c2ccc(Br)cc2)nc2ccccc12	6.8	1.5	-0.4	-11.5	-4.2	1.9	.	.
O=C(CCN1C(=O)S/C(=C\c2ccccc2)C1=O)N1CCCCC1	0.1	-4.5	-9.8	6.4	-2.4	10.3	.	.
CCOC(=O)c1cc2c(s1)-c1ccccc1CC2	.	1.7	49.1*	0.8	-3.4	19.5	6.7	0.1
CN(C)c1ccc(/C=N\NC(=O)CC#N)cc1	.	-0.9	29.5*	1.1	-1.6	35.0*	12.5	2.7
Cc1cc(N2CCN(C)CC2)nc2ccc(NC(=O)CCC(=O)NCc3ccco3)cc12	-20.9	3.5	31.9*	-4.2	-1.3	5.2	68.3*	69.4*
CC(C)C1NC(=O)c2cc([N+](=O)[O-])cc(I)c2OCCC(C(N)=O)NC(=O)C(CCC(=O)O)NC1=O (centres undefined)	-3.6	.	.	.	.	.	.	.
CCCCc1c(C)[nH]c2nc3ccccc3n2c1=O	-4.2	0.0	6.9	-2.1	1.0	7.1	.	.
Cc1cccc(Cn2c(C(C)O)nc3ccccc32)c1 (centres undefined)	6.0	1.1	0.1	0.0	-0.7	2.5	.	.
CC=C1C[N+]2(C)CCC34C(=C(C=O)C1CC32)Nc1ccccc14 (centres undefined)	7.3	.	.	.	.	.	.	.
